# High-throughput results as filed in PubChem.
# IMPase Li cell – qHTS Assay for Identifying the Cell-Membrane Permeable IMPase Inhibitors: Potentiation with Lithium | actives 0.35% (n = 210,000) | AID 1457, 2008 | CHO-M1 cells, IP1 TR-FRET (IP-One), carbachol + lithium | Potency, µM (titrated, usually from 59.4 µM), for inactives: at the top dose activity, negative = IMPase inhibition, actives largely listed as inhibitors;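 further: IP1 builds up when IMPase is blocked and the TR-FRET signal falls; potency means the concentration at half of the fitted maximal effect; plate controls were basal vehicle for no effect and high inhibitor control for full effect; nearly all actives have a fitted effect of over 50% in size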
#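 Lithium-sensitised IP1 accumulation assay; M1-expressing CHO cells treated 30 min at 37C with compound. Competitive antibody detection by time-resolved FRET followed a 10 min room-temperature lysis step.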
# IMPase cell inh – qHTS Assay for Identifying the Cell-Membrane Permeable IMPase Inhibitors; AID 901, 2007; inhibition (IP1 accumulation), % at 46.1 µM; Inositol monophosphatase 1 (Rattus norvegicus), P97697; CHO-M1 cells, IP1 accumulation, HTRF TR-FRET ratio; 120,000 tested, under 10 active; active means well fitted curve in the direction sought with a large enough effect in the signal ratio, not every such curve was filed as active; inconclusive means small, poorly fitted or top-dose-only effect, or a change in a side signal; inactive means no such curve, though single readings can be large or run the other way; the % refers to the signal ratio;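 further: cells stimulated with carbachol in lithium chloride buffer; plate controls were DMSO basal wells for no effect and reference inhibitor wells for full effect; higher means more IMPase inhibition seen as more IP1 and lower FRET ratio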
#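 The IP-One HTRF competitive assay in carbachol-stimulated CHO-M1 cells quantifies cellular IP1. Compounds spanned up to 46 uM final, and activity is expressed as AC50 from concentration-response fits of the ratio and donor data.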
# NPSR antag – qHTS Assay for Antagonists of the Neuropeptide S Receptor: cAMP Signal Transduction; AID 1461, 2008; actives 1% (n = 220,000); Potency, µM (doses to about 38.3 µM), inactives show at the top dose activity change, negative = inhibition, actives largely listed as inhibitors; CHO-NPSR cells, cAMP TR-FRET, antagonist mode; Q6W5P4; further: potency means the concentration at half of the fitted maximal effect; nearly all actives have a fitted effect of over 50% in size
# 12-hLO inh – qHTS Assay for Inhibitors of 12-hLO (12-human lipoxygenase). purified 12-hLO, xylenol orange hydroperoxide absorbance. actives 0.12% (n = 150,000). AID 1452, 2008. Potency, µM (highest dose often 57.1 µM), for the others: at the top dose activity change, negative = inhibition, usual class: inhibitors; further: potency means the concentration at half of the fitted maximal effect; nearly all actives have a fitted effect of over 55% in size
#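 Purified human 12hLO (150 nM), preincubated 15 min with compound, then 40 uM arachidonic acid for 30 min, room temperature, Hepes pH 7.0 with 0.01% Triton X-100. Hydroperoxide detected by ferrous iron/xylenol orange; 573/405 nm absorbance ratio gives reaction progress.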
# ALDH1A1 inh – qHTS Assay for Inhibitors of Aldehyde Dehydrogenase 1 (ALDH1A1); actives 7.3% (n = 220,000); AID 1030, 2008; Potency, µM (titrated, usually from 75.3 µM), for the others: at the highest dose activity, negative = inhibition, hits mostly inhibitors; Purified ALDH1A1, NADH fluorescence, propionaldehyde substrate; Aldehyde dehydrogenase 1A1 (Homo sapiens), P00352; active means well fitted inhibition curve with a large enough effect, not every such curve was filed as active; inconclusive means small, poorly fitted or top-dose-only effect, or another doubt; inactive means no such curve, though single readings can be large or run the other way;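 further: potency means the concentration at half of the fitted maximal effect; plate controls were no enzyme wells and a reference inhibitor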
# Target sequence (P00352 whole entry, looked up): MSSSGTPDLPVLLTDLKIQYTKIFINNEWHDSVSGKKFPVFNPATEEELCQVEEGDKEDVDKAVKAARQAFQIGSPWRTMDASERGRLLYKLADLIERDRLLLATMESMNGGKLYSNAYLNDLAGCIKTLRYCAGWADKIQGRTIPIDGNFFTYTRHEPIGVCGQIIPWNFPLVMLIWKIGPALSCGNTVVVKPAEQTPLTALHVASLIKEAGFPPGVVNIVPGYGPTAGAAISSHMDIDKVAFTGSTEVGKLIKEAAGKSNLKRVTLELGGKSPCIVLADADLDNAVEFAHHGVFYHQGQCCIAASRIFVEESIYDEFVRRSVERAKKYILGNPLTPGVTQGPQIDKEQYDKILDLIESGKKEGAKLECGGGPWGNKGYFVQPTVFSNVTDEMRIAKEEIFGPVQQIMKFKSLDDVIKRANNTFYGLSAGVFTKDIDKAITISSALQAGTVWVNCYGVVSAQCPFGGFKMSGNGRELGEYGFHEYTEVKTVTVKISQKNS
# HPGD inh – qHTS Assay for Inhibitors of HPGD (15-Hydroxyprostaglandin Dehydrogenase); purified HPGD, NADH fluorescence kinetic, PGE2 substrate; Potency, µM, without a hit: at the highest dose activity change, negative = inhibition, usual class: inhibitors; actives 4.3% (n = 150,000); active means well fitted inhibition curve with a large enough effect, not every such curve was filed as active; inconclusive means small, poorly fitted or top-dose-only effect, or another doubt; inactive means no such curve, though single readings can be large or run the other way; further: potency means the concentration at half of the fitted maximal effect
#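 NADH formation kinetics: reaction with 30 uM PGE2 and 1 mM NAD+ (final), 20 nM enzyme, Tris-HCl pH 8 with Tween 20, after 15 min compound preincubation at room temperature. Fluorescence change, last versus first of five reads.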
# * = called active by the depositor; ? = inconclusive; / = no result given; [ ] = remark or other dose. An excerpt weighted towards active compounds, which were near 8.9% of everything screened. Unless noted, the call rests on the fitted dose curve; in most records, active means well fitted curve in the direction sought with a large enough effect; inconclusive means small, poorly fitted or top-dose-only effect, or another doubt; inactive means no such curve, though single readings can be large; an effect the other way counts as inactive or inconclusive. Unless noted, on the % scale 0 is the no-effect control and ±100 the full control effect.
SMILES,IMPase Li cell,IMPase cell inh,NPSR antag,12-hLO inh,ALDH1A1 inh,HPGD inh
CCOc1ccc(C(c2c(C)[nH]n(-c3ccccc3)c2=O)c2c(C)[nH]n(-c3ccccc3)c2=O)cc1OC,/,-1.1,/,/,/,/
Cc1ccc(NS(=O)(=O)c2cc(C(N)=O)ccc2C)cc1,15.2%[38.3 µM],-0.7,-7.4%[46.1 µM],-3.7%,-3.2%,-6.2%
COC(=O)c1ccccc1NC(=S)NC(=O)c1ccccc1,-6.6%[38.3 µM],0.9,4.0%[46.1 µM],?,?,?
NCCSC1CC(=O)N(Cc2ccc(F)cc2)C1=O (centres undefined),18.9%,/,7.4%,/,2.24µM*,/
Cc1ccc(CNC(=O)NC2CCCCC2)cc1,22.3%[38.3 µM],-1.7,-4.5%[46.1 µM],-1.0%,-4.9%,?
CCOc1cccc(C(=O)NC(=S)Nc2ccc(N3CCN(CC)CC3)cc2)c1,21.7%,/,0.7%,/,?,/
COc1cc(/C(C)=N/N2CCOCC2)cc(OC)c1OC,5.9%,/,10.1%,/,-1.5%,/
O=C(Cc1cccs1)N/N=C/c1ccco1,-1.7%,2.1,19.1%,1.7%,-2.5%,-11.6%
CN(C)CCCNC(=O)c1ccc(-c2nc(-c3ccc(Cl)cc3)cs2)cc1,13.0%[38.3 µM],3.4,10µM*,2.3%,?,?
CCC(=O)c1ccc(OCCSc2ncccn2)cc1,6.3%[38.3 µM],3.7,-19.1%[46.1 µM],-1.4%,-5.7%,31.6µM*
O=C(Oc1ccc(C(=S)N2CCC(O)CC2)cc1)c1ccc(Cl)cc1,-6.4%,/,13.3%,/,-4.5%,/
CCCCN(CC)S(=O)(=O)c1ccc(C(=O)N(CCCN(C)C)c2nc3cc(C)cc(C)c3s2)cc1,15.3%,/,10µM*,/,2.6%,/
COC(=O)CC1C(=O)NCCN1C(=S)NC(=O)c1sc2ccccc2c1Cl (centres undefined),-22.3%,/,-12.2%,/,12.6µM*,/
CCOc1ccccc1NC(=O)c1c(NC(=O)c2ccncc2)sc2c1CCC(C(C)(C)C)C2 (centres undefined),/,-2.2,/,/,/,/
COCCN(C(=O)C(F)(F)F)C(C(=O)NC1CCCCC1)c1ccco1 (centres undefined),8.2%[38.3 µM],-7.8,-5.3%[46.1 µM],0.7%,4.74µM*,-11.4%
Cc1cc(C(=O)COc2cccnc2[N+](=O)[O-])c(C)n1-c1ccccc1,5.1%,/,0.9%,-3.1%,20µM*,-5.2%
S=C(NCCN1CCCCC1)Nc1ccccc1,7.6%,/,8.3%,/,-5.1%,/
COc1ccc(OCC(=O)NNC(=O)c2cccs2)cc1,-8.3%[38.3 µM],-0.2,-3.1%[46.1 µM],6.3%,6.5%,-3.9%
Cc1cc2cc(CNC(=O)CC(C)C)ccc2n1C,-12.2%[38.3 µM],1.9,-6.5%[46.1 µM],1.3%,1.1%,2.24µM*
[O-]/C(=C(\C(=S)NCc1ccccc1)[n+]1ccccc1)c1ccc(Cl)cc1,7.1%,/,-14.0%,/,8.91µM*,/
Cc1ccc(N(C(=O)C2COc3ccccc3O2)C(C(=O)NC2CCCCC2)c2cn(C)nc2C)cc1 (centres undefined),22.0%,/,-22.6%,0.0%,-2.4%,-4.9%
C=CCn1c(SCc2nc(N)nc(N3CCCCC3)n2)nnc1-c1ccco1,-5.0%[38.3 µM],-7.7,-10.6%[46.1 µM],-3.0%,22.4µM*,15.8µM*
O=C(CN1CCCc2ccccc21)Nc1ccc(F)cc1[N+](=O)[O-],24.2%,/,-14.2%,/,14.8%,/
O=C(O)c1ccccc1C(=O)NNc1ccc(Cl)cc1Cl,8.6%,/,17.6%,/,25.1µM*,/
CCOC(=O)c1cc(CC)sc1N1C(=O)CC(Sc2ccccc2C(=O)O)C1=O (centres undefined),-12.1%,/,2.9%,/,?,/
COc1ccc(C(=O)CSc2nc(N)nc(SC)c2C#N)cc1,6.31µM*,-7.7,9.9%[46.1 µM],0.4%,?,-11.6%
